From PubChem BioAssay (EPA / NIEHS) come the findings set out here.

SMILES strings stand for the structures. Inconclusive results are not listed. Calls of active or inactive are those of the source. Rule for the calls: active = hit-call score of the fitted dose curve at least 0.9, where 1 is the maximum; inconclusive = response in the unintended direction; inactive = score below 0.9.

A short description of this assay: TOX21_p53_BLA_p2_viability: Viability Assessment in the Tox21 HCT-116 p53 Agonism Beta-lactamase Assay, Phase 2 (AID 2283591).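 Note: compound exposure lasted 16 h at 37 °C; actives lower the ATP signal meaning cytotoxicity.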 An outline of the steps: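 Cytotoxicity readout: CellTiter-Glo ATP luminescence, 30 min at room temperature, after the beta-lactamase read. Cells were HCT116 exposed 16 h at 37C to compounds pin-transferred at 217-fold dilution from DMSO stocks.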
As to `CON=C(C(=O)N[C@@H]1C(=O)N2C(C(=O)O)=C(COC(N)=O)CS[C@H]12)c1ccco1`, the call was inactive.
By AC50 is commonly meant the midpoint of the concentration-response curve, whichever way the signal moves. For `C[C@H]1O[C@@H](n2cc(F)c(=O)[nH]c2=O)[C@H](O)[C@@H]1O`, the AC50 is 17.9 µM (active).
`O=C(O)c1cc(=O)c2c3nc4ccccc4oc-3cc(=O)c2[nH]1`: the call was inactive.
For the molecule `CO[C@@]12[C@H](COC(N)=O)C3=C(C(=O)C(C)=C(N)C3=O)N1C[C@@H]1N[C@@H]12`, the half-maximal activity concentration (AC50) was 33.2 µM (active).
Same read-out and setting: the same measure for `CCN(CC)CCOc1ccc(-c2nc3cc(Cl)ccc3s2)cc1`: 44.8 µM (active); for `Cc1c(Cl)cccc1Nc1ccccc1C(=O)O`: 5.79 µM (active).
For the molecule `CO[C@H]1/C=C/O[C@@]2(C)Oc3c(C)c(O)c4c(O)c(cc(O)c4c3C2=O)NC(=O)/C(C)=C\C=C\[C@H](C)[C@H](O)[C@@H](C)[C@@H](O)[C@@H](C)[C@H](OC(C)=O)[C@@H]1C`, the outcome was inactive.
On to `COc1ccccc1N1CCN(CC(O)COc2cccc3ccccc23)CC1` (stereo not given), for which the molecule was called inactive.
Still for that read-out and setting: the same measure for `CN(C)c1nc(N(C)C)nc(N(C)C)n1`: “inactive”.
The same measure, in the same setting: the same measure for `NC(=O)c1ccccc1C(N)=O`: “inactive”; for `OC[C@@H](O)[C@@H](O[C@@H]1O[C@H](CO)[C@H](O)[C@H](O)[C@H]1O)[C@H](O)[C@@H](O)CO`: “inactive”; for `NCCS`: “inactive”.
Same read-out and setting: the same measure for `CCCCCCCCCCCCCCC(=O)O`: “inactive”.
Take `CCCCCCCCCCCCCCCCCC(=O)OC[C@@H](O)[C@H]1OC[C@H](O)[C@H]1O`: the result was inactive.
On the same count and under the same terms, the same measure for `Cc1ccc2nc(N)[nH]c(=O)c2c1Sc1ccncc1`: “inactive”.
As for `COc1cccc2c1[C@@H]1CN(CCCCn3c(=O)[nH]c4c(sc5ncc(-c6ccccc6)nc54)c3=O)C[C@@H]1CO2`, the concentration at half-maximal activity (AC50) was 39.8 µM (active).
With `CCOC(=O)C=CC(=O)O`, the outcome was inactive.
Consider `O=C(Nc1ccc(Br)cc1)c1cc(Br)c(Br)s1`, for which the AC50 is 23 µM (active).
As for `CCC(C)(C)c1ccc(CC(C)CN2C[C@@H](C)O[C@@H](C)C2)cc1` (stereo not given in full), the result was inactive.
`O=C(O)COC(=O)Cc1ccccc1Nc1c(Cl)cccc1Cl`: the molecule was called inactive.
On the same count and under the same terms, the same measure for `C=CC(=O)O`: “inactive”; for `CCC(C)n1ncn(-c2ccc(N3CCN(c4ccc(OC[C@H]5CO[C@](Cn6cncn6)(c6ccc(Cl)cc6Cl)O5)cc4)CC3)cc2)c1=O` (stereo not given in full): “inactive”.
As to `NCCCC[C@H](NC(=O)[C@@H]1CCCN1C(=O)[C@@H]1CSSC[C@H](N)C(=O)N[C@@H](Cc2ccc(O)cc2)C(=O)N[C@@H](Cc2ccccc2)C(=O)N[C@@H](CCC(N)=O)C(=O)N[C@@H](CC(N)=O)C(=O)N1)C(=O)NCC(N)=O`, the molecule was called inactive.
For `C=C1/C(=C\C=C2/CCC[C@]3(C)[C@@H]([C@H](C)CCCC(C)(C)O)CC[C@@H]23)C[C@@H](O)C[C@@H]1O`, the half-maximal activity concentration (AC50) was 19.8 µM (active).
With `C=CCNC1=C2C[C@@H](C)C[C@H](OC)[C@H](O)[C@@H](C)/C=C(\C)[C@H](OC(N)=O)[C@@H](OC)/C=C\C=C(/C)C(=O)NC(=CC1=O)C2=O`, the molecule was classed as inactive.
As for `O[C@@H](CNC[C@H](O)[C@H]1CCc2cc(F)ccc2O1)[C@@H]1CCc2cc(F)ccc2O1`, the half-maximal activity concentration (AC50) was 34.9 µM (active).
Take `O=C(O)c1ccc(Cl)c(Cl)c1`: the molecule was called inactive.
As for `Cc1ccc(S(=O)(=O)NC(=O)NN2CC3CCCC3C2)cc1` (stereo not given), the outcome was inactive.
Consider `Cn1cnc2c(F)c(Nc3ccc(Br)cc3Cl)c(C(=O)NOCCO)cc21`, for which the call was inactive.
Regarding `CC1=CC(C)(C)Nc2ccccc21`, the molecule was classed as inactive.
As to `COc1cccc2c1C(=O)c1c(O)c3c(c(O)c1C2=O)C[C@@](O)(C(=O)CO)C[C@@H]3O[C@H]1C[C@H](N)[C@H](O[C@@H]2CCCCO2)[C@H](C)O1`, the AC50 is 7.4 µM (active).
Turning to `CC(C)COC(=O)COc1cc(Cl)c(Cl)cc1Cl`, the result was inactive.
Regarding `CCCCNc1cc(C(=O)O)cc(S(N)(=O)=O)c1Oc1ccccc1`, the call was inactive.
On the same count and under the same terms, the same measure for `Oc1ccc(Cl)c2cccnc12`: “inactive”.
Still for that read-out and setting: the same measure for `Cc1cc(-c2ccc(N=Nc3cc(S(=O)(=O)O)c4ccccc4c3N)c(C)c2)ccc1N=Nc1cc(S(=O)(=O)O)c2ccccc2c1N`: “inactive”; for `CC1(C)C[C@@H]1C(=O)N/C(=C\CCCCSC[C@H](N)C(=O)O)C(=O)O`: “inactive”.
The same measure, in the same setting: the same measure for `O[C@@H]([C@H](O)[C@H](O)CBr)[C@H](O)CBr`: “inactive”.
`Cc1cc(O)c(C(C)C)cc1Cl`: the molecule was called inactive.
For `Cc1cc(O)c2c(c1)O[C@@]1(C)CC[C@H]3C(C)(C)CCCC34CO[C@@H]2[C@H]41` (stereo not given in full), the half-maximal activity concentration (AC50) was 31 µM (active).
As for `CN1[C@@H]2CC[C@H]1CC(OC(=O)C(O)c1ccccc1)C2` (stereo not given in full), the molecule was classed as inactive.
